According to PubChem BioAssay (Tox21):
Inconclusive results are not listed. Calls of active or inactive are those of the source. Unless noted, the call rests on the fitted dose curve.

Experiments:
[1] = Nuclear factor erythroid 2-related factor 2/antioxidant responsive element (Nrf2/ARE) small molecule agonists: qHTS cell viability counter screen in human keratinocytes (AID 1919968; active means well fitted curve in the direction sought with a large enough effect in the repeat runs; an effect the other way counts as inactive or inconclusive; further: nearly all actives have a fitted effect of over 55% in size)
Summary of the method: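 KeratinoSens HaCaT cells, 1,500/well, preincubated 5 h, then exposed to compounds in DMSO for 23 h at 37 C/5% CO2. Viability read as CellTiter-Fluor fluorescence after 1 h, in the same wells as the ARE-luciferase read.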

[2] = target: Gonadotropin-releasing hormone receptor (Homo sapiens) (UniProt P30968); assay: Human gonadotropin-releasing hormone receptor (GnRHR) small molecule agonists, calcium flux assay in GnRHR-HEK293 cells (AID 1920063); further: nearly all actives have a fitted effect of over 35% in size
Summary of the method: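 HEK293 cells stably expressing human GnRHR were dye-loaded for 1 h at 37 C. Compound was added in agonist mode and fluorescence (Ex/Em 480/540) recorded kinetically for 3 min. Fifteen concentrations, triplicates.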

[3] = target: KiSS-1 receptor (Homo sapiens) (UniProt Q969F8); assay: Human kisspeptin (KISS1R) small molecule agonists, calcium flux assay in KISS1R-HEK293 cells (AID 1920064; active means well fitted curve in the direction sought with a large enough effect in the repeat runs; an effect the other way counts as inactive or inconclusive)
Summary of the method: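 HEK293 cells stably expressing human KISS1R were loaded with calcium dye for 1 h at 37 C, then given compound; fluorescence (Ex/Em 480/540) was read kinetically for 3 min. Fifteen concentrations, triplicate.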

[4] = G protein-coupled receptor (GPCR) small molecule agonists, calcium flux assay: HEK293 wild type cell line counter screen (AID 1920065)
Summary of the method: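 Wild-type HEK293 cells plated 18 h, loaded with calcium dye 1 h at 37 C, then compounds added in agonist mode (ATP as positive control). Kinetic fluorescence Ex/Em 480/540 recorded 3 min at 1 sec intervals; 15 concentrations, triplicate.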

[5] = p53 small molecule agonists, cell-based qHTS assay with human liver microsomes: qHTS cell viability counter screen (AID 1963579); further: nearly all actives have a fitted effect of over 45% in size
Summary of the method: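 Viability of p53RE-bla cells is measured as CellTiter-Glo luminescence following a 16 h, 37 C incubation with compound, liver microsomes from human donors and NADPH.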

[6] = p53 small molecule agonists, cell-based qHTS assay with rat liver microsomes: qHTS cell viability counter screen (AID 1963580); further: nearly all actives have a fitted effect of over 45% in size
Summary of the method: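 HCT-116 p53RE-bla, 4,000 cells/well, 5 h pre-incubation; cpd + rat liver microsomes 0.5 mg/mL + NADPH 0.5 mg/mL (final); 16 h, 37 C; CellTiter-Glo, 30 min RT; luminescence.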

[7] = p53 small molecule agonists, cell-based qHTS assay: qHTS cell viability counter screen (AID 1963581); further: nearly all actives have a fitted effect of over 45% in size
Summary of the method: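 p53RE-bla HCT-116 cells, compounds added 5 h after plating and incubated 16 h at 37 C. Cytotoxicity measured in the same wells as intracellular ATP by CellTiter-Glo luminescence after 30 min at room temperature.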

[8] = target: 5-hydroxytryptamine receptor 2A (Homo sapiens) (UniProt P28223); assay: 5-hydroxytryptamine receptor 2A (HTR2A) small molecule antagonists, cell-based qHTS assay (AID 1963586); further: nearly all actives have a fitted effect of over 45% in size
Summary of the method: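 Antagonist-mode intracellular calcium assay: DOI (4 nM) added after 5 min compound pre-incubation at room temperature to dye-loaded HTR2A-CHO cells. Fluorescence followed for 3 min, sampled every second.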

[9] = target: 5-hydroxytryptamine receptor 2A (Homo sapiens) (UniProt P28223); assay: 5-hydroxytryptamine receptor 2A (HTR2A) small molecule agonists, cell-based qHTS assay (AID 1963587); further: nearly all actives have a fitted effect of over 30% in size
Summary of the method: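 Kinetic calcium-flux fluorescence (2 min, 1 sec intervals) after compound addition in agonist mode. HTR2A-CHO cells were cultured 18 h, then dye-loaded 1 h at 37 C.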

[10] = target: Muscarinic acetylcholine receptor M1 (Homo sapiens) (UniProt P11229); assay: Cholinergic receptor muscarinic 1 (CHRM1) small molecule antagonists, cell-based qHTS assay (AID 1963588); further: nearly all actives have a fitted effect of over 40% in size
Summary of the method: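 CHRM1-CHO calcium-flux assay, antagonist mode. Cells were seeded 18 h, dye-loaded 1 h at 37 C and given compound for 5 min at RT, then acetylcholine was added at 50nM. FDSS fluorescence was read 3 min; 15 concentrations, three runs.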

[11] = target: Muscarinic acetylcholine receptor M1 (Homo sapiens) (UniProt P11229); assay: Cholinergic receptor muscarinic 1 (CHRM1) small molecule agonists, cell-based qHTS assay (AID 1963589); further: nearly all actives have a fitted effect of over 35% in size
Summary of the method: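 CHO cells stably expressing human CHRM1 were loaded with calcium dye for 1 h at 37 C, then compound was added in agonist mode. Intracellular calcium fluorescence was followed kinetically at 1 s intervals. Fifteen concentrations were tested in three independent runs.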

[12] = target: Beta-2 adrenergic receptor (Homo sapiens) (UniProt P07550); assay: Adrenergic beta2 receptor (ADRB2) small molecule antagonists, cell-based qHTS assay (AID 1963592); further: series mostly up to about 92 µM; nearly all actives have a fitted effect of over 50% in size
Summary of the method: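 Cells (CHO, stable ADRB2 overexpression) incubated 18-20hr at 37C; compounds added from DMSO; agonist mix (1nM isoproterenol, 100uM IBMX, 25uM Ro-20-1724) added; 0.5hr RT; d2-cAMP and anti-cAMP-cryptate added; 1hr RT; 665/615 nm read.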

[13] = target: Beta-2 adrenergic receptor (Homo sapiens) (UniProt P07550); assay: Adrenergic beta2 receptor (ADRB2) small molecule agonists, cell-based qHTS assay (AID 1963593);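 further: CHO cells stably overexpressing human ADRB2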
Summary of the method: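 CHO cells stably over-expressing ADRB2 were plated overnight at 37C, then dosed with compounds plus a stimulation mix containing 100uM IBMX and 25uM Ro-20-1724 for 0.5hr at room temperature. cAMP was measured by HTRF competition, 1hr.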

[14] = target: D(2) dopamine receptor (Homo sapiens) (UniProt P14416); assay: Dopamine D2 receptor (DRD2) small molecule agonists, cell-based qHTS assay (AID 1963594); further: nearly all actives have a fitted effect of over 35% in size
Summary of the method: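 cAMP accumulation in DRD2-HEK293 cells measured by HTRF after 1 h detection; compounds added 10 min before NKH477 (200nM […]) forskolin-analogue stimulation, 30 min at room temperature, with Ro20-1724 present at 0.1 mM final.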

[15] = target: D(2) dopamine receptor (Homo sapiens) (UniProt P14416); assay: Dopamine D2 receptor (DRD2) small molecule antagonists, cell-based qHTS assay (AID 1963595; active means well fitted inhibition curve with a large enough effect in the signal ratio in the repeat runs, with a control signal flat; the % refers to the signal ratio)
Summary of the method: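 Stable D2 receptor HEK293 line, 24 h after seeding. Compound preincubated 10 min, then quinpirole (12 nM) with forskolin analogue NKH477 (200 nM), 30 min, room temperature. Detection by time-resolved FRET of cAMP.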

[16] = cAMP Responsive Elements (CRE) small molecule agonists, cell-based qHTS assay (AID 1963590)
Summary of the method: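 CRE-bla HEK 293T cells, 2,000/well in DMEM with 10% dialyzed FBS and 25 mM HEPES, pre-incubated 18 h at 37 C, then exposed to compound 3 h at 37 C. Beta-lactamase reporter read with LiveBLAzer B/G FRET substrate after 2 h at room temperature.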

[17] = cAMP Responsive Elements (CRE) small molecule antagonists, cell-based qHTS assay (AID 1963591; active means well fitted inhibition curve with a large enough effect in the signal ratio in the repeat runs, not every such curve was filed as active; the % refers to the signal ratio)
Summary of the method: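 CRE-bla HEK293T cells plated 18 h, then given compound plus NKH477 at 0.25 uM final for 3 h at 37C. Beta-lactamase reporter read with LiveBLAzer B/G FRET substrate after 2 h at room temperature.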

Measured: Potency

Chain of Muscarinic acetylcholine receptor M1 (Homo sapiens) (P11229 whole entry, looked up): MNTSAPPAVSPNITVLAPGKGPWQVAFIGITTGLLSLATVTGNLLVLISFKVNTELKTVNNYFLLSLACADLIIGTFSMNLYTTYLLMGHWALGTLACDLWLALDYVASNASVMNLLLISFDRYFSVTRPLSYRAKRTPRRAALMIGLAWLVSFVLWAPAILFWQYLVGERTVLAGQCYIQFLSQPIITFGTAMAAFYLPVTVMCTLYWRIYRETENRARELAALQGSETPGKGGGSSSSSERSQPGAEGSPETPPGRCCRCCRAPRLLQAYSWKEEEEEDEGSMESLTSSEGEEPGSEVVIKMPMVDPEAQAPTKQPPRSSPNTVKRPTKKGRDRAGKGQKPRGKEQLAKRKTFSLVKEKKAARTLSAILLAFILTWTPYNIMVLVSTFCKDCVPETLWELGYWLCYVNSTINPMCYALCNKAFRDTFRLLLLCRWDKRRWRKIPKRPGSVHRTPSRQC
Chain of Gonadotropin-releasing hormone receptor (Homo sapiens) (P30968 whole entry, looked up): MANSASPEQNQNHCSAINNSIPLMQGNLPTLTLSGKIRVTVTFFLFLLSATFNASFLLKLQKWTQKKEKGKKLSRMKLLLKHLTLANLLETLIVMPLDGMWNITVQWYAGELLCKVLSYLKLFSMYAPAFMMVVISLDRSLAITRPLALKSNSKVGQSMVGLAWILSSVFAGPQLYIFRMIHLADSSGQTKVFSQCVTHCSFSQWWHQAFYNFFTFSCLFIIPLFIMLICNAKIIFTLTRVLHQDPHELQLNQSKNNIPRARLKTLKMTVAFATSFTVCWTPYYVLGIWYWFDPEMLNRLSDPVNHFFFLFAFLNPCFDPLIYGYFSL
Chain of 5-hydroxytryptamine receptor 2A (Homo sapiens) (P28223 whole entry, looked up): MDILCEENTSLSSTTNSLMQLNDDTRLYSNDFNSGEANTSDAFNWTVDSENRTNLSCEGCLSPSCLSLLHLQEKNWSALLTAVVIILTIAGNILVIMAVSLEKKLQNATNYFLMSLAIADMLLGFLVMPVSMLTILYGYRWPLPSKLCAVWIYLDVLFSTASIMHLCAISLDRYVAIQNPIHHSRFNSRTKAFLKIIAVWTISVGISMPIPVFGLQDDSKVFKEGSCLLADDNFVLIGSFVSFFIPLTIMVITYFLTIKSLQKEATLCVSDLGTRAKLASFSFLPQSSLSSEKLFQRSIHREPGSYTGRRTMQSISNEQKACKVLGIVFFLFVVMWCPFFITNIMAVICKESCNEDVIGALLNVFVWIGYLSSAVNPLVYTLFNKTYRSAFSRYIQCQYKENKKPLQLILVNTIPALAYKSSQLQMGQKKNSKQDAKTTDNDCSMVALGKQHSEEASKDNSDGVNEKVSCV
Chain of Beta-2 adrenergic receptor (Homo sapiens) (P07550 whole entry, looked up): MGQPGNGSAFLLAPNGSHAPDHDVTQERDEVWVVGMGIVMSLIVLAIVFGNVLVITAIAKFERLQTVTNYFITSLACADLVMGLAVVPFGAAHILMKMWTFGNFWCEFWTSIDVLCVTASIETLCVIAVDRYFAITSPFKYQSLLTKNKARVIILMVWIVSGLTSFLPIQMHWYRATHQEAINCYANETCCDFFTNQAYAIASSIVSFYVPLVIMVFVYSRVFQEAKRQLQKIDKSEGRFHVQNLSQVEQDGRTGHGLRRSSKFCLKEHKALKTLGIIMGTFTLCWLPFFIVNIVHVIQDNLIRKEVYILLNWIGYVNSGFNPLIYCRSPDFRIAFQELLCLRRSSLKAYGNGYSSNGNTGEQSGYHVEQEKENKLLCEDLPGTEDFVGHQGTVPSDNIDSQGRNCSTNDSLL
Chain of D(2) dopamine receptor (Homo sapiens) (P14416 whole entry, looked up): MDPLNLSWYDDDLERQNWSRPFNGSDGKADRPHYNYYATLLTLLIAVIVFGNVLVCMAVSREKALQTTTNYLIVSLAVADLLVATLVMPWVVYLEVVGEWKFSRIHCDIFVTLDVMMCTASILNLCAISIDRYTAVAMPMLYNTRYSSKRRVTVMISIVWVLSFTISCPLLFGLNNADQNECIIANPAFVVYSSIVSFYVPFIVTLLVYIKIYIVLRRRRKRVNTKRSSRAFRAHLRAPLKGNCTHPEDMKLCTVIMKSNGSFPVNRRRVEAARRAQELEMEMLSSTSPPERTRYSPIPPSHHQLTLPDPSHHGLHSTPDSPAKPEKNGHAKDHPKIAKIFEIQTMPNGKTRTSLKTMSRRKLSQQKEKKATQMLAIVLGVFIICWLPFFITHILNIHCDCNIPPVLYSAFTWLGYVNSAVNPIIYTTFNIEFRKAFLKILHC
Chain of KiSS-1 receptor (Homo sapiens) (Q969F8 whole entry, looked up): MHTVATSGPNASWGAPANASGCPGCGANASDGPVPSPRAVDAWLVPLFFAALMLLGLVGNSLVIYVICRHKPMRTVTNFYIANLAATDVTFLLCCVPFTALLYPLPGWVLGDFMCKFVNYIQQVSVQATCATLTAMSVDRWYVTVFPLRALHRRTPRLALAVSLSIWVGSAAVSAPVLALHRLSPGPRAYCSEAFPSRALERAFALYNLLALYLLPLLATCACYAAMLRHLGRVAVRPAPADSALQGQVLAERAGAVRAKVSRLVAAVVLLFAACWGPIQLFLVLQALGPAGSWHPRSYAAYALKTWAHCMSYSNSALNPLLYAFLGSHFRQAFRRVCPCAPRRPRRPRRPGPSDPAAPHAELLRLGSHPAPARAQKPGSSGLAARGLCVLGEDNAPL

CCCCCCCC/C=C\CCCCCCCC(=O)OCCO
not listed: [16] | [17]
inactive: all other assays above

Cn1cc(C(=O)[C@@H]2CCc3nc[nH]c3C2)c2ccccc21
not listed: [8] | [13] | [17]
inactive: all other assays above

O=Cc1ccccc1S(=O)(=O)O
not listed: [8]
inactive: all other assays above

CNc1ncnc2nc[nH]c12
not listed: [7]
inactive: all other assays above

COc1cc2nc(N(C)CCCNC(=O)C3CCCO3)nc(N)c2cc1OC (configuration not stated)
not listed: [8]
inactive: all other assays above

COC(OC)(C(=O)c1ccccc1)c1ccccc1
not listed: [7] | [12]
inactive: all other assays above
